Records with an inconclusive call do not appear. The source made the active and inactive calls. The calls were made as follows, unless noted: active = hit-call score of the fitted dose curve at least 0.9, where 1 is the maximum; inactive = score below 0.9.
Key:
[1] = molecular target: Paired box protein Pax-6 (Homo sapiens) (UniProt P26367); test: ATG_Pax6_CIS: Attagene CIS-FACTORIAL HepG2 Assay for human Paired Box 6 (PAX6) (AID 2282956); settings: HepG2 CIS-FACTORIAL PAX6 reporter transcription, RNA readout; actives raise or lower the signal
Chain of Paired box protein Pax-6 (Homo sapiens) (P26367 whole entry, looked up): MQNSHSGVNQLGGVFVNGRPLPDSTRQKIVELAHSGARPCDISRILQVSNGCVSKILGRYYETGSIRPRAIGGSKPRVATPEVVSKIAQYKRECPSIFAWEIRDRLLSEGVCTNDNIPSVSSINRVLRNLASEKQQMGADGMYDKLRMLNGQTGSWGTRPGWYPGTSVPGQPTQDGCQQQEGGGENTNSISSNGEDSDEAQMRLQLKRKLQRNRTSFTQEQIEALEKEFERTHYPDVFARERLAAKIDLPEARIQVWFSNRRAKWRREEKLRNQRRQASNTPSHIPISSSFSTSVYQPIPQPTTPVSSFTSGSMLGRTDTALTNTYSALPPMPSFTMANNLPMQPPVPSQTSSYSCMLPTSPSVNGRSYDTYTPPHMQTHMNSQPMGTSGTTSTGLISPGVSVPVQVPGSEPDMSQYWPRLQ
Procedure, shortened: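 Fluorescent RT-PCR products separated by capillary electrophoresis report PAX6-linked promoter mRNA in HepG2 cells 24 h post-dose. Curves fitted bidirectionally, DMSO as negative control.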

[2] = ATG_PPRE_CIS: Attagene CIS-FACTORIAL HepG2 Assay for human Peroxisome Proliferator-activated Response Element (PPRE) (AID 2282958); settings: HepG2 PPRE cis-element reporter, Attagene transcription factor profiling; actives raise or lower the signal
Procedure, shortened: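 Endogenous PPRE-driven transcription is measured in HepG2 cells carrying transfected multi-reporter constructs. Reporter transcripts are quantified by RT-PCR, HpaI digestion and capillary electrophoresis 24 h after dosing. DMSO baseline, bidirectional fit.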

[3] = ATG_RORE_CIS: Attagene CIS-FACTORIAL HepG2 Assay for human RAR-related Orphan Receptor Element (RORE) (AID 2282959); settings: HepG2 Attagene cis-factorial RORE reporter, mRNA; actives raise or lower the signal
Procedure, shortened: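 RORE reporter transcripts reflecting endogenous factor activity were read after 24 h compound exposure of transfected HepG2 cells, using reverse transcription, PCR, fluorescent labelling and capillary electrophoresis sizing. Gain or loss fitted against DMSO.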

[4] = ATG_Sox_CIS: Attagene CIS-FACTORIAL HepG2 Assay for human SRY-box transcription factor (SOX) (AID 2282960); settings: HepG2 Attagene cis-factorial SOX reporter, mRNA; actives raise or lower the signal
Procedure, shortened: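 Reporter transcripts, measured by RT-PCR and capillary electrophoresis of labelled fragments, report endogenous SOX transcription factor activity. Transiently transfected human HepG2 cells receive chemical for 24 h; changes in either direction are fitted relative to DMSO.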

[5] = molecular target: Transcription factor Sp1 (Homo sapiens) (UniProt P08047); test: ATG_Sp1_CIS: Attagene CIS-FACTORIAL HepG2 Assay for human Specificity Protein 1 (Sp1) (AID 2282961); settings: HepG2 Sp1 cis-reporter transcription, actives raise or lower the signal
Chain of Transcription factor Sp1 (Homo sapiens) (P08047 whole entry, looked up): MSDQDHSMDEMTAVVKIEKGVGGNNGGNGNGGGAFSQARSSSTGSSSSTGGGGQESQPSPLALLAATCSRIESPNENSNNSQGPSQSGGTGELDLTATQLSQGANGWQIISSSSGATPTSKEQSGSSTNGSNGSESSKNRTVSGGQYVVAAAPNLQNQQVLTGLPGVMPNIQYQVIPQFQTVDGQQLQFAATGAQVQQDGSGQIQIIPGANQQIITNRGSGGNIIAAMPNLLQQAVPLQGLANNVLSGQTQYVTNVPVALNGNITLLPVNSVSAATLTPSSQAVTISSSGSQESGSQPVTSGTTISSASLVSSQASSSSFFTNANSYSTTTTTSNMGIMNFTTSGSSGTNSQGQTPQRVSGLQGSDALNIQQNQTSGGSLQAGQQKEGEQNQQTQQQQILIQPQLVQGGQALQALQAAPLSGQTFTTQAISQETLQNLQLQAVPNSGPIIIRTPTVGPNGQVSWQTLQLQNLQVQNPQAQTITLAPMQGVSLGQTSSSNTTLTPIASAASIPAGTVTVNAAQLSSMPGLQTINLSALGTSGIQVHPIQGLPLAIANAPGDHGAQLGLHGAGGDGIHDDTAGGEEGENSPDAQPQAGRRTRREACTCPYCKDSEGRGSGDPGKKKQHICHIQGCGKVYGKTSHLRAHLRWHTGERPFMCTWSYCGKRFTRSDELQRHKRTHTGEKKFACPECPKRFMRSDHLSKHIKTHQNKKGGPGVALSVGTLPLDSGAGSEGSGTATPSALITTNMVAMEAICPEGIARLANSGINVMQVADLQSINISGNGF
Procedure, shortened: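 Read-out is reporter transcript level, measured by RT-PCR and fluorescent capillary electrophoresis after 24 h chemical treatment. System: transiently transfected HepG2 cells reporting endogenous transcription factor activity; gain or loss fitted against DMSO baseline.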

[6] = ATG_SREBP_CIS: Attagene CIS-FACTORIAL HepG2 Assay for human Sterol Regulatory Element Binding (SREBP) (AID 2282962); settings: HepG2 Attagene cis-factorial SREBP reporter, mRNA; actives raise or lower the signal
Procedure, shortened: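 Endogenous factor activity is measured in HepG2 through multiplexed reporter units under cis-element control. Following a 24 h incubation, reporter transcripts are reverse-transcribed, PCR-amplified and sized by capillary electrophoresis; activity is fitted in both directions relative to DMSO.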

[7] = molecular target: Signal transducer and activator of transcription 3 (Homo sapiens) (UniProt P40763); test: ATG_STAT3_CIS: Attagene CIS-FACTORIAL HepG2 Assay for human Signal Transducer and Activator of Transcription 3 (STAT3) (AID 2282963); settings: HepG2, Attagene cis-factorial STAT3 reporter transcription; actives raise or lower the signal
Chain of Signal transducer and activator of transcription 3 (Homo sapiens) (P40763 whole entry, looked up, the tested form may be a part): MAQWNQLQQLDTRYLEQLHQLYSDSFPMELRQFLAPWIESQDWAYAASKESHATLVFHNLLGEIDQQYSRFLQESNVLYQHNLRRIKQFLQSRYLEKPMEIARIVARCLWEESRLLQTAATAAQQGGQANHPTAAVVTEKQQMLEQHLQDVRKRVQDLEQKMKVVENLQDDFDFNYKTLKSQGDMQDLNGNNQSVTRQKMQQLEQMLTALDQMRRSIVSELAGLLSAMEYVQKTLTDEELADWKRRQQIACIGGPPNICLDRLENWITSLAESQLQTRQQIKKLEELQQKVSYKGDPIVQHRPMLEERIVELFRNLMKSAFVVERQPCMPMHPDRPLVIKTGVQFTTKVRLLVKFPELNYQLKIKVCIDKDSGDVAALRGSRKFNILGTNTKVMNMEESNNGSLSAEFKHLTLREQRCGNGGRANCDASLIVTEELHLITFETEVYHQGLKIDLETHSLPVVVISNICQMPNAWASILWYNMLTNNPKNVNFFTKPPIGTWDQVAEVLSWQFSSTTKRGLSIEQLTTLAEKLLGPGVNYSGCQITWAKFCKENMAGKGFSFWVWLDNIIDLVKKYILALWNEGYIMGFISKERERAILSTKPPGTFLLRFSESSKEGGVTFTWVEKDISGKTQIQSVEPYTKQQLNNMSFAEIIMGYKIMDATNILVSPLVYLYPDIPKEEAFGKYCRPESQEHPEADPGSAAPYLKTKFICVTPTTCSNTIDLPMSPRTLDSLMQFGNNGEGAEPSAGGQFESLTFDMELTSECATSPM
Procedure, shortened: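 Readout: fluorescent reporter mRNA fragments resolved by capillary electrophoresis. Setup: HepG2 transfected with MRTUs reporting endogenous transcription-factor activity, dosed 24 h. Gain or loss of signal fitted bidirectionally against DMSO control.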

[8] = ATG_TA_CIS: Attagene CIS-FACTORIAL HepG2 Assay for human TA Basal Promoter (AID 2282964); settings: HepG2 Attagene CIS-factorial TA basal promoter reporter; actives raise or lower the signal
Procedure, shortened: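 Read-out: fluorescent reporter-transcript fragments resolved by capillary electrophoresis after RT-PCR and HpaI digestion. Source: HepG2 cells carrying transiently transfected multi-reporter cis constructs, treated 24 h. Endpoint fitted bidirectionally relative to DMSO.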

[9] = ATG_TCF_b_cat_CIS: Attagene CIS-FACTORIAL HepG2 Assay for human T-Cell-Factor with beta-catenin (TCF/b-cat) (AID 2282965); settings: HepG2 TCF/beta-catenin cis-reporter transcription, actives raise or lower the signal
Procedure, shortened: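 HepG2, transient MRTU transfection, cis-element-driven reporters (endogenous TFs). 24 h compound exposure. Readout: reporter mRNA by RT-PCR + 6-FAM primer extension, HpaI digest, capillary electrophoresis. Gain/loss fit vs DMSO baseline.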

[10] = ATG_TAL_CIS: Attagene CIS-FACTORIAL HepG2 Assay for human TAL Basal Promoter (AID 2282966); settings: HepG2 Attagene cis-factorial TAL promoter reporter; actives raise or lower the signal;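 also: background control endpoint measuring basal TAL promoter reporter mRNA not a specific factor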
Procedure, shortened: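 Human hepatoma HepG2 cells, transfected with promoter-regulated reporter units, were treated 24 h. Reporter transcript levels, measured through RT-PCR and capillary electrophoresis, were fitted for gain or loss relative to DMSO.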

[11] = ATG_TGFb_CIS: Attagene CIS-FACTORIAL HepG2 Assay for human Transforming Growth Factor (TGF) (AID 2282967); settings: HepG2 Attagene CIS TGFb reporter, mRNA transcription; actives raise or lower the signal
Procedure, shortened: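 Transient MRTU transfection of HepG2 (FuGene 6). Dose 24 h. TriZol RNA, oligo(dT) RT, PCR, 6-FAM primer extension, HpaI cut, CE. Bidirectional fit, DMSO = baseline.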

[12] = ATG_VDRE_CIS: Attagene CIS-FACTORIAL HepG2 Assay for human Vitamin D Receptor Element (VDRE) (AID 2282968); settings: HepG2 VDRE cis-reporter transcription, actives raise or lower the signal
Procedure, shortened: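 Transient MRTU transfection of HepG2, 24 h compound exposure. Readout: reporter transcripts via RT-PCR and capillary electrophoresis, fluorescence. Bidirectional fit vs DMSO.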

[13] = molecular target: Estrogen receptor (Homo sapiens) (UniProt P03372); test: ATG_ERa_TRANS: Attagene TRANS-FACTORIAL HepG2 Assay for human Estrogen Receptor alpha (ERa) (AID 2282970; active = hit-call score of the fitted dose curve at least 0.9, where 1 is the maximum); settings: HepG2 Attagene TRANS ERa GAL4 reporter, mRNA
Chain of Estrogen receptor (Homo sapiens) (P03372 whole entry, looked up, the tested form may be a part): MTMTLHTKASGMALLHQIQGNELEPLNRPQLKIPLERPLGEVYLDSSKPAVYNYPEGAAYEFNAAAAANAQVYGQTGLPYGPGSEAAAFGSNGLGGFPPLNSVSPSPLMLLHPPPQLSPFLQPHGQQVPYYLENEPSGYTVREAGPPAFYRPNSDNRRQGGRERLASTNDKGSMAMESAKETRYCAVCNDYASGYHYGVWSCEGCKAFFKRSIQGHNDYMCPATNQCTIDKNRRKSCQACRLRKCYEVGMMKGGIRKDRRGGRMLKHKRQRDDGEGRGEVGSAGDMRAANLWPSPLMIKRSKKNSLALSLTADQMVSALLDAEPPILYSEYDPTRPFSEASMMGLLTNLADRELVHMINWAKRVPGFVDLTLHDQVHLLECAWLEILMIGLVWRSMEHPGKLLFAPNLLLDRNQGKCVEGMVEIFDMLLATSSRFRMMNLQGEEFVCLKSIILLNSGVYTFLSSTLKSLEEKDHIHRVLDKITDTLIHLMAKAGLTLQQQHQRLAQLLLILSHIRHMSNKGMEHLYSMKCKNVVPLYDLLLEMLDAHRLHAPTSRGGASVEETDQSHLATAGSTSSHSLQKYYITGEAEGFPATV
Procedure, shortened: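 Signal derives from fluorescence of labelled reporter PCR fragments separated by capillary electrophoresis. HepG2 cells transiently carrying multiple GAL4-UAS reporter units were treated 24 hours, and induction above DMSO baseline was fitted as activity.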

[14] = molecular target: X-box-binding protein 1 (Homo sapiens) (UniProt P17861); test: ATG_Xbp1_CIS: Attagene CIS-FACTORIAL HepG2 Assay for human X-box Binding Protein 1 (XBP1) (AID 2282972); settings: HepG2 XBP1 cis-element reporter, Attagene multiplex; actives raise or lower the signal
Chain of X-box-binding protein 1 (Homo sapiens) (P17861 whole entry, looked up): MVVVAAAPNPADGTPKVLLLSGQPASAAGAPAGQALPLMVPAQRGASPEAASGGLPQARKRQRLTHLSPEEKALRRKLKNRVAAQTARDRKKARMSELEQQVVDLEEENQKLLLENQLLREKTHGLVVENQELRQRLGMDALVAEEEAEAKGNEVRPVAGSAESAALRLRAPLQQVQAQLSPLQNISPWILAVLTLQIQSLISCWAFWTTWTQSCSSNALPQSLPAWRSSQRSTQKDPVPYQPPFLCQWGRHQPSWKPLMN
Procedure, shortened: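 Multiplexed cis-reporter readout in transfected HepG2 liver cells. Exposure lasted 24 hours. Activity in either direction was fitted against DMSO as negative control and baseline.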

[15] = ATG_M_19_TRANS: Attagene TRANS-FACTORIAL HepG2 Assay for M19 Transcription Factor (Internal Marker) (AID 2282974; active = hit-call score of the fitted dose curve at least 0.9, where 1 is the maximum); settings: HepG2 Attagene TRANS-FACTORIAL M19 internal marker reporter
Procedure, shortened: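 Background-control readout: after 24 h chemical exposure of transfected HepG2 carrying GAL4-driven reporter units, RNA was reverse-transcribed, amplified, fluorescently labeled and sized by capillary electrophoresis; gain-of-signal fit against DMSO.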

[16] = molecular target: Nuclear receptor subfamily 1 group I member 3 (Homo sapiens) (UniProt Q14994); test: ATG_CAR_TRANS: Attagene TRANS-FACTORIAL HepG2 Assay for human Constitutive Androstane Receptor (CAR) (AID 2282969; active = hit-call score of the fitted dose curve at least 0.9, where 1 is the maximum;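 also: activators raise reporter mRNA above DMSO so AC50 marks induction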); settings: HepG2 Attagene TRANS-FACTORIAL CAR reporter
Chain of Nuclear receptor subfamily 1 group I member 3 (Homo sapiens) (Q14994 whole entry, looked up, the tested form may be a part): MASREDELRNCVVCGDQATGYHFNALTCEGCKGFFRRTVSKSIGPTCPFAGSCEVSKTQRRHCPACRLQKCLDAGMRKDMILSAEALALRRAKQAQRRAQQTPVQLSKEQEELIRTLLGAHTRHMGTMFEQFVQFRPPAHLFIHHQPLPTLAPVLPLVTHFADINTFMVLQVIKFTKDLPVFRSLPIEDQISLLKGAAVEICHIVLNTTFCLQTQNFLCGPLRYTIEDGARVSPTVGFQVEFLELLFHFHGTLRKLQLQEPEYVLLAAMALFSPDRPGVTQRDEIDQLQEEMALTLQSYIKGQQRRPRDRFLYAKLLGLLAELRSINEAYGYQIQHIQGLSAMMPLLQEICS
Procedure, shortened: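 Transiently transfected HepG2, multiplex TRANS reporters (CAR-Gal4 chimera driving GAL4-UAS reporter). 24 h dosing. Readout: reporter transcript by RT-PCR + capillary electrophoresis, fluorescence intensity; positive direction vs DMSO.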

[17] = molecular target: Steroid hormone receptor ERR1 (Homo sapiens) (UniProt P11474); test: ATG_ERRa_TRANS: Attagene TRANS-FACTORIAL HepG2 Assay for human Estrogen-Related Receptor alpha (ERRa) (AID 2282971; active = hit-call score of the fitted dose curve at least 0.9, where 1 is the maximum); settings: HepG2 Attagene TRANS reporter, ERRa transactivation
Chain of Steroid hormone receptor ERR1 (Homo sapiens) (P11474 whole entry, looked up, the tested form may be a part): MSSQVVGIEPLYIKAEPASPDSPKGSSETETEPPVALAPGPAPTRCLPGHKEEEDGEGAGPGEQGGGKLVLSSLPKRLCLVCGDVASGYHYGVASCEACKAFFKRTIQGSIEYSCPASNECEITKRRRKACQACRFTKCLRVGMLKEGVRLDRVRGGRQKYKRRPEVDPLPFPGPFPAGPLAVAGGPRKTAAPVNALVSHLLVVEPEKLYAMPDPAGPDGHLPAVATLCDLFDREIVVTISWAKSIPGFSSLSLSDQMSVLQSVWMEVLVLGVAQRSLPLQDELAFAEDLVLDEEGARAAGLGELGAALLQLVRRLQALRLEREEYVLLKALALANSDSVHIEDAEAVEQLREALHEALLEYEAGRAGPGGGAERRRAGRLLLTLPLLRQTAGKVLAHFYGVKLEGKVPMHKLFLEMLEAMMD
Procedure, shortened: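 Signal gain relative to DMSO for an ERRa-Gal4 chimeric receptor, read as reporter mRNA by RT-PCR/capillary electrophoresis. Human HepG2 liver cells, transient multiplex reporter transfection, 24 h chemical exposure.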

[18] = ATG_GAL4_TRANS: Attagene TRANS-FACTORIAL HepG2 Assay for GAL4 (Internal Marker) (AID 2282976; active = hit-call score of the fitted dose curve at least 0.9, where 1 is the maximum); settings: HepG2 Attagene TRANS GAL4 internal marker reporter
Procedure, shortened: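 Liver HepG2 line bearing multiplexed GAL4-UAS reporter constructs; 24 h chemical treatment. Transcripts were quantified as fluorescent fragments on capillary electrophoresis after RT-PCR and HpaI cut, with activity fitted upward from DMSO.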

[19] = molecular target: Estrogen-related receptor gamma (Homo sapiens) (UniProt P62508); test: ATG_ERRg_TRANS: Attagene TRANS-FACTORIAL HepG2 Assay for human Estrogen-Related Receptor gamma (ERRg) (AID 2282977; active = hit-call score of the fitted dose curve at least 0.9, where 1 is the maximum;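 also: hits increase reporter signal over DMSO so potencies reflect activators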); settings: HepG2 Attagene TRANS reporter, ERRg transactivation
Chain of Estrogen-related receptor gamma (Homo sapiens) (P62508 whole entry, looked up, the tested form may be a part): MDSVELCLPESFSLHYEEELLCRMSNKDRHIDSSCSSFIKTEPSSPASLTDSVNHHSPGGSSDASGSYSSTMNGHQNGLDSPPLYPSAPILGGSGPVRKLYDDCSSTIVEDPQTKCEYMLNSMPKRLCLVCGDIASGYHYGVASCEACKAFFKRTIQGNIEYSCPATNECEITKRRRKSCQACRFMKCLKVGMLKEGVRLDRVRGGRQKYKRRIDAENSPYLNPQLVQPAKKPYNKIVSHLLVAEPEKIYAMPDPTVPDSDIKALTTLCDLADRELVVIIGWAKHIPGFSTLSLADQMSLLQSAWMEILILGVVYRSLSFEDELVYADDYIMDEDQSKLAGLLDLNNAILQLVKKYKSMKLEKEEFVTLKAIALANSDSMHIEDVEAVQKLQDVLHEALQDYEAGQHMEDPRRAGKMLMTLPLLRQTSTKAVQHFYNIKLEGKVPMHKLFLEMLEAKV
Procedure, shortened: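 Exogenous NR-Gal4 chimera activity was assessed in HepG2 cells bearing transfected GAL4-UAS reporters. After 24 h dosing, total RNA underwent RT-PCR, fluorescent primer extension and HpaI digestion before capillary electrophoresis, with gain of signal scored against DMSO.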

Structure (SMILES): CC1(C)O[C@@H]2C[C@H]3[C@@H]4C[C@H](F)C5=CC(=O)CC[C@]5(C)[C@H]4[C@@H](O)C[C@]3(C)[C@]2(C(=O)CO)O1
- outcome [1]: inactive
- outcome [2]: inactive
- outcome [3]: inactive
- outcome [4]: inactive
- outcome [5]: inactive
- outcome [6]: inactive
- outcome [7]: inactive
- outcome [8]: inactive
- outcome [9]: inactive
- outcome [10]: inactive
- outcome [11]: inactive
- outcome [12]: inactive
- outcome [13]: inactive
- outcome [14]: inactive

Structure (SMILES): Cc1cnc(NC(=O)C2=C(O)c3ccccc3S(=O)(=O)N2C)s1
- outcome [1]: inactive
- outcome [2]: inactive
- outcome [3]: inactive
- outcome [4]: inactive
- outcome [5]: inactive
- outcome [6]: inactive
- outcome [8]: inactive
- outcome [9]: inactive
- outcome [10]: inactive
- outcome [11]: inactive
- outcome [13]: inactive
- outcome [14]: inactive
- outcome [15]: inactive

Structure (SMILES): C=CC(=O)OCCC(=O)O
- outcome [1]: inactive
- outcome [4]: inactive
- outcome [5]: inactive
- outcome [6]: inactive
- outcome [7]: inactive
- outcome [8]: inactive
- outcome [9]: inactive
- outcome [10]: inactive
- outcome [11]: inactive
- outcome [12]: inactive
- outcome [16]: inactive
- outcome [17]: inactive
- outcome [14]: inactive
- outcome [18]: inactive
- outcome [19]: inactive

Structure (SMILES): C[C@]12CCC(=O)C=C1CC[C@@H]1[C@@H]2C(=O)C[C@@]2(C)[C@H]1CC[C@]2(O)C(=O)CO
- outcome [1]: inactive
- outcome [3]: inactive
- outcome [4]: inactive
- outcome [5]: inactive
- outcome [6]: inactive
- outcome [7]: inactive
- outcome [8]: inactive
- outcome [9]: inactive
- outcome [10]: inactive
- outcome [11]: inactive
- outcome [13]: inactive
- outcome [14]: inactive
- outcome [18]: inactive

Structure (SMILES): CCCCCCCOC(=O)CCC
- outcome [1]: inactive
- outcome [2]: inactive
- outcome [3]: inactive
- outcome [4]: inactive
- outcome [5]: inactive
- outcome [6]: inactive
- outcome [7]: inactive
- outcome [8]: inactive
- outcome [9]: inactive
- outcome [10]: inactive
- outcome [11]: inactive
- outcome [12]: inactive
- outcome [16]: inactive
- outcome [13]: inactive
- outcome [17]: inactive
- outcome [14]: inactive
- outcome [18]: inactive

Structure (SMILES): Nc1ccc(N=Nc2ccccc2)c(N)n1
- outcome [1]: inactive
- AC50 [2]: 100 µM (active)
- AC50 [3]: 51.6 µM (active)
- outcome [4]: inactive
- outcome [5]: inactive
- outcome [6]: inactive
- outcome [7]: inactive
- outcome [9]: inactive
- outcome [10]: inactive
- outcome [11]: inactive
- AC50 [12]: 68.9 µM (active)
- outcome [16]: inactive
- AC50 [13]: 27.8 µM (active)
- outcome [15]: inactive

Structure (SMILES): O=C(O)c1cc2ccccc2nc1C(=O)O
- outcome [1]: inactive
- outcome [2]: inactive
- outcome [3]: inactive
- outcome [4]: inactive
- outcome [5]: inactive
- outcome [6]: inactive
- outcome [7]: inactive
- outcome [8]: inactive
- outcome [9]: inactive
- outcome [10]: inactive
- outcome [11]: inactive
- outcome [12]: inactive
- outcome [14]: inactive

Structure (SMILES): Cc1oncc1C(=O)Nc1ccc(C(F)(F)F)cc1
- outcome [1]: inactive
- AC50 [2]: 100 µM (active)
- outcome [4]: inactive
- outcome [5]: inactive
- outcome [6]: inactive
- outcome [7]: inactive
- outcome [8]: inactive
- outcome [9]: inactive
- outcome [10]: inactive
- outcome [11]: inactive
- outcome [13]: inactive
- outcome [14]: inactive
- outcome [18]: inactive

Structure (SMILES): Cc1ccccc1C
- outcome [1]: inactive
- outcome [2]: inactive
- outcome [3]: inactive
- outcome [4]: inactive
- outcome [5]: inactive
- outcome [6]: inactive
- outcome [7]: inactive
- outcome [9]: inactive
- outcome [10]: inactive
- outcome [11]: inactive
- outcome [12]: inactive
- outcome [14]: inactive
- outcome [18]: inactive
- outcome [19]: inactive

Structure (SMILES): N#CCc1ccc(Cl)cc1Cl
- outcome [1]: inactive
- outcome [2]: inactive
- outcome [3]: inactive
- outcome [4]: inactive
- outcome [5]: inactive
- outcome [6]: inactive
- outcome [7]: inactive
- outcome [9]: inactive
- outcome [10]: inactive
- outcome [11]: inactive
- outcome [16]: inactive
- outcome [13]: inactive
- outcome [14]: inactive
- outcome [15]: inactive
